The text below walks through data of PubChem BioAssay AID1508600 (Functional Genomics Laboratory (NCATS/FGL), 2020).

Hit rate of the full screen: of about 53,000 sequences, about 3,700 (7%) were called active.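 The calls were made as follows: active = gene knockdowns whose robust z-score for IL-1 alpha signal is at least 2 or at most -2, so actives lie on both sides; inactive = the rest.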 Only a selection was taken, and actives are over-represented in it overall.

A short description of this assay: Components of the Cytosolic LPS Sensing Pathway: Gene Identification via Genome-wide siRNA Screen.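 Also: robust z of the log signal after scaling to non-targeting control siRNA wells of the plate.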 The note with it: RAW264.7 macrophages, IL-1a HTRF, actives lie on both sides, screened at 100 nM (by protocol), cells primed 5 h with Pam3CSK4 first. The method in brief:
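Read-out: IL-1a HTRF on supernatant, divided by plate negative-control median ×100, log-transformed and converted to robust z-score. Cells were RAW264.7 given 100 nM siRNA, Pam3CSK4-primed 5 hours, then LipidA-transfected 24 hour.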
As to GGAAGGGUCAGAAAAAUGUTT against Slc1a2, the z-score is 0.202 (inactive). The same measure for GCUGAAGUUUACUAUAACATT against Marco: 0.565 (inactive); for GGUAUGCUAACAGAACACGTT against Nr1h4: 3.15 (active).

As to GGAUGAAGAACCACUCAAATT against Ankzf1, the z-score is -1.06 (inactive).

Regarding GGGAACAGCAUGAAGGAAGTT against Krt78, the z-score is 0.688 (inactive). Turning to GGACUGACUCUUUUUUAACTT against Uba3, the z-score is -0.697 (inactive). For the sequence CGGACAAGAUAAAGUGUGUTT against Lypd9, the z-score is -1.07 (inactive). As for GGAAAGAUUCCGAACAAUUTT against Rab8b, the z-score is 2.12 (active). For the sequence GAAUCUGGUGAAGUAUUAUTT against Phip, the z-score was 0.518 (inactive).

In the case of CCACUUCAGUAUUUGGCUUTT against Tas2r137, the z-score was -0.404 (inactive). To GGAGAGUCCAUACCAGAACTT against C1qa belongs 0.0536 (inactive). For the sequence GGUAUCCAAGAAAACCUAUTT against Tnmd, the z-score was 0.475 (inactive). With GCCAGCUACCGAGUCUAUUTT against Tkt, the z-score was 2.8 (active). To GGCAGCAGAGAACAAGAAATT against Serbp1 belongs -1.43 (inactive). Consider CCUGCGUUGACCAAUCAGATT against C2cd2l, for which the z-score is -1.26 (inactive). To GGAAAUCGAUAGUUUCUUCTT against Olfr1302 belongs -0.0687 (inactive); to GACUCUAAACCUAGCAGCGTT against Basp1, -2.34 (active). To CCAGGAACCUAUUGAAUCUTT against Plpp7 belongs 1.15 (inactive); to GGUAGAUGAACUUUAAAGATT against Syt13, -0.846 (inactive). Turning to GGUUUUUCAGUGACACAUGTT against Vmn1r192, the z-score is 2.26 (active).

As for CCUAUUCCAUUGACAAUGATT against Tubb2a, the z-score is 0.286 (inactive). The same measure for GCUAUCCAGAUUGGUGUUATT against Tatdn1: 1.7 (inactive); for GGCUAUCACCUCCAACACCTT against Fkbp8: -1.04 (inactive); for GGAAAAAUUAGACCGUGAGTT against Pcdhb4: -0.299 (inactive). To GGAUCUGGUGACAAACGUATT against Cabyr belongs 2.04 (active). With GCCAUGUGAUCGAAUCCAGTT against Clip2, the z-score is -0.0773 (inactive). To GGCCAAAGAGUUCAGCCUATT against Prrx2 belongs -0.29 (inactive). As to GGCAGUUAUCUCCUAAUGCTT against Zfp934, the z-score is -0.383 (inactive). The same measure for GGACUUUAAUCACAGACAATT against Fem1b: -1.73 (inactive); for CCAAGAGCUGAAACAAGAATT against Ankrd12: -2.01 (active); for GCACAGGUGAGCUCUUUGATT against Nudt10: -1.12 (inactive). GGUCUCCACUGAGGACUGUTT against Ndufa2: the z-score is 0.284 (inactive). To GGUUCUUGGUGAUGAUGAGTT against Pds5a belongs -2.6 (active); to GGACCUUUCUGAAGUCCAATT against Ahsp, -0.0978 (inactive). To GGAAGAGCAUGAGUCGUUUTT against Scarb2 belongs -0.122 (inactive). For the sequence GGAGCCAGUCCAAAUUGCATT against Il13ra1, the z-score was 0.561 (inactive). The same measure for GGAGGUGAUGCAGAUGCUGTT against Gpi1: 3.06 (active); for GGCUACCUACAGCACCAACTT against Esyt1: -1.58 (inactive). On to GGAUCAACUGGUGACACAGTT against Preb, for which the z-score is -0.00996 (inactive). The same measure for CGUGGGACCUGGUAUGUAATT against Slc22a12: 2.79 (active); for GGAAGGUGGAGAAAAUCCGTT against Hhipl2: 0.585 (inactive). To CGUGAUGCUGUAAAUAGUUTT against AI606181 belongs -0.485 (inactive); to GGUAUUGAGUGAUAACUACTT against Klhdc7a, 1.29 (inactive); to GGGAAUUAUGGGCUUACCGTT against 4931414P19Rik, -0.414 (inactive). For GGCUUAUACGCUCCAUAUUTT against Gykl1, the z-score is -0.214 (inactive). With GCUGGUAAACAUAGGUGGCTT against C1qtnf4, the z-score is 2.18 (active). Turning to GCGGGAAUGAAGAAACACGTT against Eea1, the z-score was 0.801 (inactive). For “GGACAUUUUCAAACAAGGCTT against Mthfs”, the z-score is -1.07 (inactive). The same measure for GCGGCAAUUCAAAUGAGUCTT against Rnf14: 1.2 (inactive); for GGAUGAGAGAAAGUUACCCTT against Tspo2: -2.78 (active); for CCAACACGUUGCACAGAGUTT against A830073O21Rik: 0.611 (inactive). To GGAUUUUAGUGAAUUCCAUTT against Asah1 belongs 0.0675 (inactive); to GGAUGGUGAAAAUCUUGAGTT against Mindy1, 1.39 (inactive).

As for GGUAGAUGGCAUCUACUAUTT against Josd2, the z-score was 0.663 (inactive). The same measure for GGGAUCCUUAAUAUUUUGATT against Dazap2: 1.66 (inactive); for GGAGCAUCUCCUCAUGGAUTT against Actl11: 2.08 (active). To GGUUUCUGUCCAGAUAAAATT against Ykt6 belongs -0.535 (inactive); to CCACUACAAUGUAGCGACGTT against C1qtnf9, -2.24 (active); to GGAGCUUAGACAAAAAGCCTT against Spty2d1, -1.04 (inactive).

For GCAUUACUUGAGCAAAACATT against Zfp654, the z-score was -0.854 (inactive). The same measure for CCCAUGUAAGGAUGUGUCGTT against Frmd5: 0.761 (inactive); for GGGAAAGACCAUGUUUGUATT against Ttbk2: 0.493 (inactive). To GCUGUUCUGCAAAACUGGATT against Rbpms belongs -1.36 (inactive); to GGUCAAGUAACAUGGUUUGTT against Rundc3b, 0.282 (inactive); to GGAUAAAAUUGAGUCUAUGTT against Was, 1.81 (inactive). As for GGACAGAGUUUUCAUUUUGTT against Rptn, the z-score was -1.51 (inactive). To CGUGCUUAGCAAUCUGAAUTT against Bcl6b belongs 2.44 (active).

As to GUCCCACUCAGGAGAAUUUTT against Lrrc61, the z-score was 0.917 (inactive). The same measure for GGCUUCAAGGACUUUACAATT against Mefv: 1.62 (inactive); for GGGAGUUAUAUAAAUGCAUTT against Taf7l: -1.13 (inactive); for ACCUGAAUUUGGUGACUGATT against Rdh18-ps: 0.368 (inactive). To GCAUACGAUGGGAAUUGUATT against Wdr5b belongs -1.6 (inactive); to GGCAAUCAGCAUACCAACUTT against Thbs2, -1.87 (inactive); to CGUAGAAGUUGAUGAGUCATT against Numb, -1.05 (inactive). The same measure for GGUACGACUUGGAAGAAAUTT against Rock2: -0.415 (inactive); for GCUGCUUUAGCUUAGUUUUTT against Vwa7: 0.457 (inactive); for GGACAAACGGGAAAAGAAGTT against Sprr2d: -2.04 (active). GGAUUUCUUUGUCAGUACUTT against Il22ra2: the z-score was 0.791 (inactive). The same measure for GGCAAAGAUUCCAAAAGAGTT against Bsdc1: -1.59 (inactive); for GGACAUCAUAUUCGUUUUCTT against C130026L21Rik: 1.12 (inactive). Consider CCUAAGGUCAAGAUAUAGCTT against Cep55, for which the z-score was 0.121 (inactive). To GUAUGCUAGCAUGAUCAACTT against Ndufa3 belongs 1.05 (inactive); to GCCAGUCCUGAUAGCAUCATT against Rhox6, -3.2 (active).

Consider GGUCUAUUUGACCUCUUAATT against Bcl2l13, for which the z-score was 2.22 (active). The same measure for GGACAACACUGUCAAUCAUTT against Olfr922: -2.39 (active); for GGCUUGCUUUGCUUCCCUUTT against Med28: -1.24 (inactive); for GGAGAACAAGAUCUUACAGTT against Cby2: -0.703 (inactive).

As to GCCGGAAACUCAAGAUAGCTT against F830208F22Rik, the z-score was -0.74 (inactive). Consider GCAUAACUUAAACUGCUCATT against Zfp12, for which the z-score was 1.91 (inactive). Turning to GGAAAUUGGCACCAUUACUTT against St3gal1, the z-score was 2.14 (active). The same measure for “GCUUACCUGCUGUCUUAAUTT against F630003A18Rik”: 0.42 (inactive); for UCGAUAGCCUCAAUCAGCATT against Zfp58: -1.99 (inactive). To GGUAUUCCUGUCUCAGGUCTT against Matn1 belongs -0.59 (inactive); to GGAGUAACAACACAACAUUTT against Mab21l1, 1.43 (inactive). For the sequence GGUGACCAGCUCCAUUUCUTT against Ccn5, the z-score was 2.61 (active). For GGGCUACUAUUCAUUGAUCTT against 4930550L24Rik, the z-score is 1.94 (inactive).

As to GGAUAUCCUUACAAGGACCTT against Tmco3, the z-score is -0.646 (inactive). GGGAACAGAAGUUGUGAGATT against Gulp1: the z-score is 1.5 (inactive).

With GCCAAGAGCACAUCUGCUATT against Suco, the z-score is -1.65 (inactive). On to GCAAUUCCACGUAUGGAUUTT against Olfr652, for which the z-score is 0.336 (inactive). The same measure for GGAGACUUCAGUGCCUCUUTT against Slc16a11: 2.45 (active); for CCGCCAGGGAAACAAAUACTT against Zfp414: -1.21 (inactive). Consider CCAAAGUUCCCUUAGCCAUTT against Cntrob, for which the z-score is 0.12 (inactive). Turning to GGGCAGAGUGGAGUAUCUGTT against Cbx4, the z-score was -1.35 (inactive). To CCAGCAAUAGUUCAGCAGATT against Ccdc82 belongs -2.72 (active). With GCUUGACUUUGAAAGUCCATT against Gm11733, the z-score was -1.54 (inactive). As for CGAAUACCUGAAGUGCAAATT against Art3, the z-score is 0.454 (inactive).

Consider GGUGCCGCACACAAACAAUTT against Hipk2, for which the z-score is -2.02 (active).
